Assay outcomes as filed in PubChem BioAssay.
Most compounds without a hit are left out; they make up all but 2.8% or so of the library.
PI5P4Ka inh – qHTS for Inhibitors of phosphatidylinositol 5-phosphate 4-kinase (PI5P4K); actives 1.2% (n = 330,000); PI5P4Kalpha enzyme, ADP-Glo luminescence, 60 min; active compounds read low; Phosphatidylinositol 5-phosphate 4-kinase type-2 alpha (Homo sapiens), P48426; max response, %; active = max response of -50% or lower; inconclusive = between -30% and -50%; inactive = -30% or higher; also: value at the top dose of about 77 µM
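Human PI5P4Kalpha with substrate in 0.038 M HEPES pH 7.4, 0.28 mM EGTA, 0.1% CHAPS, 5% DMSO; reaction started with 5 microM ATP (final), 60 min at room temperature. ADP formed read by ADP-Glo luminescence.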
POLI inh – qHTS for Inhibitors of Polymerase Iota; DNA polymerase iota (Homo sapiens), Q9UNA4; Pol iota fluorescent replication assay, 10 min; Potency, µM (doses to about 115 µM), hits mostly inhibitors; actives 1% (n = 390,000)
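Pol iota at 10 nM preincubated 15 min with compounds at room temperature; reaction started with fluorescent substrate, 50 nM final. Fluorescence read kinetically at 0 and 10 min; buffer-only wells as negative control.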
WRN helicase inh – qHTS for Inhibitors of WRN Helicase; Bifunctional 3'-5' exonuclease/ATP-dependent helicase WRN (Homo sapiens), Q14191; WRN helicase unwinding, fluorescent forked duplex, kinetic; Potency, µM (doses to about 114 µM), most hits filed as inhibitors; actives 0.46% (n = 360,000); also: nearly all actives have a fitted effect of over 55% in size
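Fluorescence dequenching readout, ex 525 nm/em 598 nm, kinetic mode: forked duplex DNA (100 nM final) with adjacent fluorophore and quencher unwound by WRN (20 nM final) with 2 mM ATP. Compound preincubation 15 min, room temperature.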
POLK inh – qHTS for Inhibitors of Polymerase Kappa. purified Pol kappa, fluorescent DNA synthesis assay, 10 min. DNA polymerase kappa (Homo sapiens), Q9UBT6. actives 0.53% (n = 400,000). Potency, µM (doses to about 107 µM), usual class: inhibitors
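Kinetic fluorescence screen: compound preincubated 15 min RT with 10 nM enzyme; 50 nM substrate (final) initiates; reads at 0/10 min.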
Pol beta inh – qHTS Assay for Inhibitors of DNA Polymerase Beta. Pol beta primer extension/strand displacement, fluorescence kinetic. P06746. Potency, µM (top dose mostly 114 µM), actives largely listed as inhibitors. actives 1.3% (n = 340,000). AID 485314, 2010
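Human Pol beta at 10 nM; strand-displacement substrate 50 nM final. Compound exposure 15 min at room temperature before start, reaction 10 min at room temperature.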
Pol eta inh – qHTS for Inhibitors of Polymerase Eta; actives 1.2% (n = 390,000); DNA polymerase eta (Homo sapiens), Q9Y253; recombinant Pol eta, fluorescent DNA replication assay; Potency, µM (titrated, usually from 114 µM), most hits filed as inhibitors; AID 588591, 2011
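Pol eta at 10 nM preincubated with compounds 15 min at room temperature; reaction started with fluorescent substrate (50 nM final) and read kinetically at 0 and 10 min.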
A number is an active result; i = inactive; ? = inconclusive; nt = no result shown; [ ] = dose if it differs, or a comment. Unless noted, calls follow the shape of the dose curve; as a rule, active = well fitted curve in the direction sought with a large enough effect; inconclusive = small, poorly fitted or top-dose-only effect, or another doubt; inactive = no such curve, though single readings can be large; an effect the other way counts as inactive or inconclusive.

SMILES	PI5P4Ka inh	POLI inh	WRN helicase inh	POLK inh	Pol beta inh	Pol eta inh
COCc1cc(C)nc(SCC(=O)Oc2ccccc2)c1C#N	i	i	i	i	i	i
COc1ccc2c(CC(=O)OCC(=O)Nc3ccc(S(N)(=O)=O)cc3)coc2c1	i	i	i	i	i	i
O=c1c2ccccc2oc2ccc(-c3ccoc3)cc12	nt	14µM	nt	?	nt	nt
COc1ccc(NC(=O)C2CCCO2)cc1 (centres undefined)	nt	i	i	i	i	i
COc1ccc2c(CNCCc3cccs3)c(C(=O)O)n(Cc3ccccc3C)c2c1	nt	i	nt	i	?	i
CC(C)(C)c1ccc(C(=O)O/N=C(\N)c2ccccn2)cc1	i	i	i	i	i	i
COc1ccc(-n2c(SC)nc(O)c(Cc3ccccc3)c2=O)cc1	nt	i	i	i	i	i
O=[N+]([O-])c1cc([N+](=O)[O-])c2nonc2c1Nc1ccc(O)cc1	?	2.5µM	i[11.6 µM]	i	i	i
N#Cc1ccc2c(c1)C[C@]1(c3ccsc3)Oc3c(c(=O)oc4ccc(F)cc34)C2O1	nt	nt	nt	nt	11µM	nt
COc1cc2[nH]c(-c3ccc(C)cc3)cc(=O)c2cc1OC	i	i	i	i	i	i
COC(=O)C1=C(C)NC(=O)C1(NC(=O)c1cc(OC)c(OC)c(OC)c1)C(F)(F)F (centres undefined)	nt	i	nt	i	i	nt
COc1cc(N(C)C)c(OC)cc1/C=C1\C=Cc2ccccc21	nt	i	nt	i	nt	nt
Cc1ccc(N2CC(C(=O)N3CCN(c4ccccn4)CC3)CC2=O)cc1 (centres undefined)	i	?	i[11.6 µM]	?	nt	50µM
CCOC(=O)C1=C(CSc2nc3c(cc2C#N)CN(C)CC3)OC(N)=C(C#N)C1c1ccc(Cl)cc1 (centres undefined)	?	?	?	?	i	?
COc1ccc(NC(=O)/C(C#N)=C/c2ccc(-c3ccccc3C(=O)O)o2)cc1	i	i	i	i	i	i
CC(=O)OCC1=C(C(=O)OC(C)(C)C)N2C(=O)[C@@H](NC(=O)Cc3ccccc3)[C@H]2SC1	-51	32µM	i	?	nt	?
O=[N+]([O-])c1ccc(N=Nc2c(O)[nH]c3ccc(F)cc23)cc1	i	i	i	i	50µM	?
CC(C)c1cc2c(c(O)c1O)[C@@]13CCCC(C)(C)C1CC2OC3=O (some centres undefined)	-75	i	i	i	i	i
CNS(=O)(=O)c1cn(CC(=O)N2CCN(c3cccc(Cl)c3)CC2)cc1S(=O)(=O)NC	nt	i	nt	i	i	i
O=S(=O)(Nc1cc2nc3ccccc3nc2n1Cc1ccccc1)c1ccc(Cl)cc1	i	10µM	?	i	?	79µM
Cc1ccc2nc(-c3ccc(N4C(=NC(=O)CCC(=O)O)SC5CS(=O)(=O)CC54)cc3)sc2c1 (centres undefined)	?	?	?	?	?	3.5µM
Nc1ccc(NC(=O)c2ccc(C(=O)Nc3ccc(N)cc3)cc2)cc1	i	i	i	i	?	i
Cc1ccccc1NC(=O)/C(C#N)=C/c1ccc(-c2ccc(Cl)c(C(=O)O)c2)o1	i	?	?	?	?	32µM
Cc1nnc2c(Nc3cccc(O)c3)nc3ccccc3n12	nt	?	nt	i	?	i
CN(C)CCCNc1cc(O)c2ncccc2c1	nt	6.3µM	nt	i	nt	i
SMILES	PI5P4Ka inh	POLI inh	WRN helicase inh	POLK inh	Pol beta inh	Pol eta inh
COc1ccc(OC)c(C2CC(=O)N3CN(c4ccccc4)CSC3=C2C#N)c1 (centres undefined)	-85	i	i	i	i	i
COc1cccc(C(=O)Nc2nnc(S(=O)(=O)N3CCCc4ccccc43)s2)c1	nt	i	nt	i	i	50.1µM
Cc1cc(C(C)C)n2c(nc3ccccc32)c1C#N	nt	nt	nt	nt	i	nt
Cc1ccc(NC2=NCCC2)cc1Cl	i	i	i	i	i	i
CCNC(=O)NC(=O)COC(=O)c1ccccc1SCC(=O)NC(=O)NCC	-62.9	?	?	i	i	i
COc1cccc(NC(=O)Cn2c(=O)n(Cc3nc(-c4ccccc4)no3)c(=O)c3ccccc32)c1	nt	i	nt	i	i	i
Nc1cc(-c2nn[nH]n2)ccc1F	?	?	i	?	i	11.2µM
CCOc1ccc(NC(=O)CSc2ccc(-c3sc(-c4ccccc4)nc3C)nn2)cc1	nt	i	nt	i	i	i
O=C(OCCc1ccccc1)c1cc(O)c(O)c(O)c1	i	?	?	45µM	nt	i
NC(=O)CSc1nc2cc3c(cc2c(=O)n1CCCCCC(=O)NCc1ccc2c(c1)OCO2)OCO3	nt	i	nt	i	i	i
O=C(O)c1ccc2c(c1)C(=O)N(CCc1c[nH]c3ccccc13)C2=O	-68.5	i	i	i	i	i
CCOc1ccc2oc(C(=O)N3CCN(c4ccccn4)CC3)c(C)c2c1	i	?	i	i	?	20µM
Cc1ccc(NC(=O)C2=C(c3ccccc3)S(=O)(=O)CCS2(=O)=O)cc1	i	?	22µM	i	i	i
O=Cc1[nH]c2ccccc2c1N(C(=O)CCl)c1ccc([N+](=O)[O-])cc1	i	i	i	i	i	i
CCC(Sc1ncc(S(=O)(=O)c2ccc(C)cc2)c(=O)[nH]1)C(=O)Nc1cc(C)ccc1C (centres undefined)	nt	?	nt	i	25µM	i
CCOc1cc(/C=C2\C(=N)N3N=C(S(=O)(=O)CC)SC3=NC2=O)ccc1OC(=O)c1ccco1	?	i	i[11.6 µM]	i	i	?
CCOC(=O)c1sc(Nc2nc3cc4c(cc3s2)OCO4)cc1C	i	i	i	i	35µM	?
S=c1nc(-c2cc(Cl)ccc2Cl)[nH][nH]1	-64	?	i	i	i	i
O=C(Cc1cccs1)Nc1ccc(-c2nnn(CC(=O)N3CCOCC3)n2)cc1	nt	i	i	i	18µM	i
O=C(O)Cc1ccc2c(c1)N(S(=O)(=O)c1cccs1)CC(C(=O)O)O2 (centres undefined)	i	i	i	i	i	i
O=C(O)c1cn(-c2ccccc2)nc1C(=O)O	-52	i	i	i	i	i
CC(=O)OCc1nc2sc3c(c2c(=O)[nH]1)CCCC3	i	i	i	i	i	i
COc1ccc(-c2nn[nH]n2)cc1OC	i	i	i	i	i	i
CN(CCCS(=O)(=O)[O-])c1ccc(/C=C/c2ccc3ccccc3[n+]2C)cc1	i	?	i	i	i	i
COc1ccc(C2CC(=O)N3CN(c4ccc(C)c(Cl)c4)CSC3=C2C#N)cc1 (centres undefined)	-69	?	i	i	?	i
COc1ccc(C(=O)O/N=C2\C(=O)N(C)c3ccccc32)cc1	i	i	i	i	nt	i
